# Test results: ChEMBL document CHEMBL4888484, “Replenishing the malaria drug discovery pipeline: Screening and hit evaluation of the MMV Hit Generation Library 1 (HGL1) against asexual blood stage Plasmodium falciparum ,using a nano luciferase reporter read-out” (2022)
# In all, about 4,800 compounds went through this assay and about 410 (8.5%) showed an effect of 50% or more. For the sample, strong results were picked, then their nearest neighbours and some compounds at random.
# Test system: Plasmodium falciparum
# Experiment: Confirmatory screen in NF54 pLDH assay, in single point, at 2uM, 72h
# Format: functional, Erythrocyte
# Conditions: timepoint 72 hour
row,Compound,% Inhibition [%]
1,NC(=O)[C@H]1CCCN(c2ccnc(C(=O)NCc3ccccc3)c2)C1,4
2,CC(NC(=O)C1CCC1)C(=O)Nc1ccn(C(C)c2ccccc2)n1 (stereo not given),-6
3,CCCOC(=O)c1cc(NC(=O)c2ccc3ccccc3c2)ccc1N1CCOCC1,-11
4,NC(=O)c1ccc(C(F)(F)F)n(CC(=O)N(Cc2ccc(F)cc2)C2CCCCC2)c1=O,-6
5,CN1CCC[C@H](c2nnc3sc(-c4ccc(OCc5ccccc5)cc4)nn23)C1,8
6,Cc1ccc(Nc2c(C(=O)NCc3ccc(F)cc3)cnc3c2c(C)nn3C)cc1,-5
7,O=C(NC[C@H](O)c1ccc(Cl)s1)c1ccsc1,2
8,COc1ccc(NC(=O)c2nc(Nc3ccccc3)c3ccccc3n2)cc1,7
9,CC(=O)Nc1ccc(C)cc1S(=O)(=O)N1CC=C(c2c(C)n(Cc3ccccc3C)c3ccccc23)CC1,90
10,Cc1ccc(S(=O)(=O)c2c(C)cc(-c3ccccc3)nc2N2CCOCC2)cc1,12
11,C=CCNC(=O)CCC(=O)NCc1ccco1,13
12,CCC(=O)N(CCN(C)C)Cc1c(-c2ccccc2)noc1N1CCCCC1,13
13,Cc1ccc(C)c(S(=O)(=O)NCCNc2ccc(Nc3ccncc3)nn2)c1,29
14,COCCCNC(=O)c1cncc(Br)c1,-2
15,COC(=O)c1nc(NC(=O)C2(C)CCCC2)sc1C(C)C,-9
16,CN(C)c1ccc(C(=O)N2CC[C@H]3NC(=O)N(Cc4ccccc4)C(=O)[C@H]32)cc1,-5
17,CC(=O)c1cccc(NC(=O)[C@@]23CCC(=O)N2c2ccccc2C(=O)N3C)c1,88
18,COc1ccc(OC)c(NC(=O)CN2CCc3[nH]c4ccc(F)cc4c(=O)c3C2)c1,83
19,CN1CCCN(c2ccc(NC(=O)c3nn(-c4ccccc4)c(=O)c4ccccc34)cc2F)CC1,68
20,C[C@@H](CN)N(C)c1ccnc2cc(Br)cnc12,96
21,Cc1noc(C)c1CNc1cc(S(=O)(=O)N2CCCCC2)ccc1Oc1ccccc1,14
22,Cn1c(=O)c2c(nc3nc(N4CCOCC4)n(CC(=O)c4ccc(Cl)cc4)n32)n(C)c1=O,0
23,CC(=O)c1ccc(N2CCN(C(=O)c3nn[nH]c3Nc3ccc(C)c(C)c3)CC2)cc1,8
24,O=C(N[C@H]1CC12CC2)c1ccncc1F,-22
25,Cc1ocnc1C(=O)N[C@H]1CCN(c2ccc(Cl)c(F)c2)C1=O,7

row,Compound,% Inhibition [%]
1,Cc1cccc2ncnc(N(C)[C@@H](C)Cc3ccc(O)cc3)c12,84
2,Cc1c(NC(=O)c2ccccc2-c2ccccc2)ccc(N2CCCC2=O)c1NC(=O)c1ccccc1-c1ccccc1,-15
3,Cc1cc(C)c(C(=O)O)cc1NC(=O)c1oc(C2CC2)nc1C,-8
4,CCNc1nc(C)cc(Nc2ccc(NC(=O)c3cc(C)ccc3C)cc2)n1,99
5,CN(c1nc2c(cnn2C)c(=O)[nH]1)C1CCCC1c1ccc(C(F)(F)F)cc1 (stereo not given),10
6,O=C(CNC(=O)COc1ccccc1)NCC1(O)CCCCCC1,6
7,Cn1nc(C2CC2)c2c(C(F)F)cc(-c3ccc4c(c3)OCO4)nc21,2
8,COc1ccc(CNC(=O)c2ccc(N3C(=O)[C@@H]4Cc5c([nH]c6ccccc56)C(c5cccc(OC)c5)N4C3=O)cc2)cc1 (stereo not given in full),32
9,CN(Cc1nccn1C)C(=O)c1cc2ccccc2[nH]1,15
10,COc1cccc(Oc2nc(N3CCN(C)CC3)nc3c2CN(C(=O)Nc2ccccc2)CC3)c1,10
11,COc1ccc(Nc2ncc(Cc3ccccc3C)s2)cc1,4
12,O=C(Cc1ccccc1)Nc1c2c(nc3c1CCC3)CCCC2,8
13,Cc1cc(CS(=O)(=O)NCCOc2ccc(Cl)cc2)on1,2
14,Cc1ccc(S(=O)(=O)N(CC(=O)N[C@@H](C)c2ccccc2)c2cccc(Br)c2)cc1,11
15,Oc1ccc2ncccc2c1[C@@H](Nc1ccccn1)c1cccc(Br)c1,77
16,CC(C)(C)OC(=O)Nc1cccc(N)n1,8
17,Cc1cc(-c2ccccc2)cc(-c2ccccc2)c1-c1cc(-c2ccccc2)cc(-c2ccccc2)n1,-3
18,COc1ccc(C2=NC3=S(N2c2ccccc2)N(C(C)=O)C(C(Cl)(Cl)Cl)N3c2ccccc2)cc1 (stereo not given),13
19,CCN(CC)c1ccc(NS(=O)(=O)c2cc(S(=O)(=O)c3ccc(Cl)c(S(=O)(=O)Nc4ccc(N(CC)CC)cc4)c3)ccc2Cl)cc1,5
20,CC(C)c1cc(CN(Cc2cc(C(C)C)c(O)c(C(C)C)c2)C2CCCCC2)cc(C(C)C)c1O,98
21,COc1ccc(CN(C)[C@H]2CCc3nn(C)c(=O)n3CC2)c(Cl)c1OC,1
22,Cc1ccc(NC(=O)C2C3NC(=O)N(c4ccccc4)C2(C)Oc2ccc(C)cc23)c(C)c1 (stereo not given),-9
23,Cc1cccc(C)c1NC(=O)c1cc(-c2cccc3ccccc23)[nH]n1,11
24,Cc1nnc(-c2ccc3ccn(CC(=O)Nc4ccc(F)c(Cl)c4)c3c2)o1,96
25,Cn1cc(CCCNc2ccc(F)cn2)cn1,9

row,Compound,% Inhibition [%]
1,CCOc1cc(CNCCN2CCOCC2)cc(Cl)c1OCc1ccccc1,9
2,Cc1ccc2c(c1)CCCN2S(=O)(=O)c1ccc2ccccc2c1,-7
3,O=c1[nH]c2ccccc2c(NCc2ccccc2)c1N1CCN(c2ccccc2)CC1,1
4,Cc1cc(=O)[nH]c(-n2nc(C3CC3)cc2NC(=O)C(c2ccccc2)c2ccccc2)n1,87
5,COc1ccc(Cl)cc1S(=O)(=O)c1cnc(N2CCOCC2)nc1N,10
6,CCNC(=O)C(=O)NCc1ccc(OC)cc1,-20
7,COc1ccc(C)cc1NC(=O)[C@H]1CCCN(c2cn[nH]c(=O)c2)C1,-8
8,CO/N=C(\Nc1cc(C)ccc1C)c1nonc1N,16
9,CON(C)C[C@H](O)Cn1cc(Nc2ncnc3cc(F)ccc23)cn1,5
10,Cc1cccc(-c2nc(C[N+]3(Cc4nc(-c5cccc(C)c5)oc4C)CCCC3)c(C)o2)c1,55
11,CCc1cc(=O)[nH]c(-n2nc(C3CC3)cc2NC(=O)C2CCCCC2)n1,87
12,COc1ccc2c(/C=C/c3cc[n+](C)cc3)cn(Cc3ccccc3)c2c1,62
13,COc1ccc(Nc2nc(C(=O)Nc3ncc(C)s3)cs2)cc1OC,13
14,Cc1nc([C@@H](NC(=O)c2cc(Cl)cn2C)c2cnn(C)c2)no1,-10
15,Cc1nc(CN2C(=O)C(=O)c3cc(Br)ccc32)cs1,9
16,c1ccc(CCc2nnc3n2CCOC3)cc1,3
17,C[C@@H](NC(=O)Nc1ccc(Cl)c(Cl)c1)C(=O)O,10
18,COc1cccc(NC(=O)Nc2ccc3c(c2)NC(=O)C(C)(C)O3)c1,-4
19,Cc1nc2ccc(Cl)cc2c(-c2ccccc2)c1C1=NN(S(C)(=O)=O)[C@H](c2ccccc2Cl)C1,-14
20,Cc1cc(C(=O)Nc2cc(C)nn2C)nc(N(C)C)n1,8
21,Cc1ccc(S(=O)(=O)N2CCN(C(=O)c3cc(C4CC4)nc4c3c(C)nn4C(C)C)CC2)cc1,13
22,O=C(Nc1cc(NC(=O)c2ccc(F)cc2)cc(Oc2cccnc2)c1)c1ccc(F)cc1,5
23,COc1cccc(CNCCCN2CCOCC2)c1OCc1ccc(Cl)cc1Cl,12
24,Cn1cc(-c2ccc(Cl)cc2)c2ncn(CC(=O)Nc3cccc(Cl)c3)c(=O)c21,-1
25,Oc1cc(-c2ccc(F)cc2)nn1-c1nc2ccccc2[nH]1,-11

row,Compound,% Inhibition [%]
1,CCCNC(=O)C[C@H](C)CC(=O)NCCc1ccc(OC)c(OC)c1,14
2,Cc1ccc(C(=O)C[n+]2cc(-c3ccc(-c4ccccc4)cc3)n(C)c2N)cc1,4
3,O=C(C[C@H](NCCO)C(=O)O)c1ccc2c(c1)CCCC2,2
4,Nc1ncc(C(=O)N2CCC3(CCCCCC3)C2)s1,98
5,CC(=O)C1(C(C)=O)[C@H](c2ccc(F)cc2)C1(C#N)C#N,-24
6,O=C(Cn1cnc2cc3c(cc21)OCCCO3)Nc1ccc(F)cc1,13
7,CC(=O)c1nc2cc(F)c(N3CCOCC3)cc2nc1C,-13
8,COc1ccc(-n2nc(C(=O)N3CCOCC3)c(=O)cc2OC)cc1,3
9,Cc1ccc(C(=O)N2CC(n3cnnc3C)C2)cc1F,-17
10,Cn1ncn(CC(=O)c2cccc(Cl)c2Cl)c1=O,-14
11,NC(=O)C1CCN(CCC(=O)N2CCc3cc4ccc3[C@@H]2c2cccc(c2)OCCCNC(=O)c2cc(ccc2O)O4)CC1,93
12,Cc1cc(=O)n(CC(=O)Nc2ccc(Cl)c(C(F)(F)F)c2)c(-c2ccc(F)cc2)n1,0
13,CCn1cc(Cl)c(-c2nnc(-c3cccs3)o2)n1,0
14,O=S(=O)(NC1CC(c2ccc(F)c(Cl)c2)C1)C1CC1 (stereo not given),7
15,Cn1cc(C(=O)NCC2CCN(S(=O)(=O)c3cccs3)CC2)cn1,2
16,c1ccc(N2CCN(CCN[C@H]3CCc4cc5c(cc43)CCC5)CC2)cc1,9
17,COc1cc(C)c2[nH]c3c(c(=O)c2c1)CN(CC(=O)Nc1ccc(F)c(C)c1)CC3,17
18,CCN(CC)C(=O)c1cc(C)n(-c2ccc3c(c2)OCCO3)c1C,-3
19,C[C@@H](C(=O)NCCN1CCCCC1)N1C(=O)COc2ccc(C(=O)COc3ccccc3Cl)cc21,-20
20,Cc1c(Cl)cccc1C(=O)N1CCC[C@H](Cn2cncn2)C1,1
21,Cc1ccc(CS(=O)(=O)NC(=O)N2CCC(c3ccccc3)CC2)cc1,10
22,CCC(=O)N1CCC(Nc2cccc(-c3nc(C4CC4)n[nH]3)c2)CC1,-24
23,C#CCn1ccc(O)c(Cc2ccccc2)c1=O,14
24,Cc1cc(OC[C@@H](O)CNC(C)(C)CC(C)(C)C)cc(C)c1Cl,57
25,CNC(=O)C(=O)Nc1ccccc1C(F)(F)F,9
